# Source: PubChem BioAssay (The Scripps Research Institute Molecular Screening Center)
# DAX1 inh-1 = DAX1 (NR0B1) inhibitors, primary screen, cell-based, HEK293, Gal4-DAX1, luciferase luminescence | Nuclear receptor subfamily 0 group B member 1 (Homo sapiens), P51843 | HEK293 Gal4-DAX1 luciferase reporter | inhibition, % at 6.75 µM | actives 0.99% (n = 340,000) | AID 504766, 2011;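 active = inhibition above the mean over all tested compounds plus 3 SD, cut at about 4.2% in these data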;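 note: inhibition shows as a rise in luminescence from relieved DAX1 repression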
# ssDAF12 agonist = S. stercoralis DAF-12 nuclear receptor activators, primary screen, cell-based, luminescence, HEK293, GRIP1 co-expression, lit1-tk-luc; Nuclear hormone receptor DAF-12 (Strongyloides stercoralis); HEK293 ssDAF-12/GRIP1 lit1-tk-luc reporter; % of 3 µM dafachronic acid response; activation, % at 6.8 µM; actives 1% (n = 370,000); AID 652126, 2013;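 active = activation above the mean over all tested compounds plus 3 SD, cut at about 0.9% in these data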
# hgDAF12 agonist = H. glycines DAF-12 receptor agonists, primary screen, cell-based, luminescence, HEK293, GAL4 fusion, UAS-luciferase | Nuclear hormone receptor DAF-12 (Heterodera glycines), GAL4 fusion | HEK293 GAL4-hgDAF12 UAS-luciferase reporter, agonist luminescence; normalized to butyrate control | activation, % at 6.8 µM | actives 1.8% (n = 370,000) | AID 687014, 2013;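 active = activation above a cutoff set at the mean of all screened compounds plus 3 SD, cut at about 10% in these data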
# Wee1 stabilizer = Wee1 degradation inhibitors, primary screen, cell-based, HeLa, Wee1K328M-luciferase, luminescence | actives 1.2% (n = 220,000) | AID 1321, 2008 | reporter increase, % at 5 µM | HeLa Luc-Wee1K328M stability; 100% = proteasome inhibitor MG132 effect;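 active = activation above the mean of all tested compounds plus 3 SD, set per screening run, cut at about 8.8% in these data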;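 note: cells exposed to compound for 20 h before luminescence read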
# Target sequence (P30291 whole entry K328M): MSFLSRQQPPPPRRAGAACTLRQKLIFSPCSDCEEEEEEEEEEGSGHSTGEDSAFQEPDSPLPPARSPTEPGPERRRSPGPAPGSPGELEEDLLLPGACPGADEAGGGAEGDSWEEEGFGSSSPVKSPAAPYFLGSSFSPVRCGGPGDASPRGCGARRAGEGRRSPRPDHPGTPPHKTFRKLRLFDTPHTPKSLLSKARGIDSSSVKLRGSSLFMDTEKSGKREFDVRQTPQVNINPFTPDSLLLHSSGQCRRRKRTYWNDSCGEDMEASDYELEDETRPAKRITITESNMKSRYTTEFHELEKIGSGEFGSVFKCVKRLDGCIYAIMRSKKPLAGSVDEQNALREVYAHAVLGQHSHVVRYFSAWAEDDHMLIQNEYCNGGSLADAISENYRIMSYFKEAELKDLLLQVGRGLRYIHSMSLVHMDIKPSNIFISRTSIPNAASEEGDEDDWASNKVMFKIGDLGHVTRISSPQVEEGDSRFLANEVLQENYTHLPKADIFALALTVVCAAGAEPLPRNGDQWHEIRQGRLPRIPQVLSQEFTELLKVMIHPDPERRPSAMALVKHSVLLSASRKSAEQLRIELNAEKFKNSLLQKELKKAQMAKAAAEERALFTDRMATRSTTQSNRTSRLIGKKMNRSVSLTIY
# hcDAF-12 act = H. contortus DAF-12 nuclear receptor activators, primary screen, cell-based, luminescence, HEK293, lit1-tk-luc reporter; HEK293 hcDAF-12 lit1-tk-luc reporter; 0% DMSO, 100% Δ7-dafachronic acid; activation, % at 6.8 µM; actives 1.4% (n = 370,000); AID 652067, 2013;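 active = activation above the mean of all tested compounds plus 3 SD, cut at about 5.5% in these data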
# DAX1 inh-2 = DAX1 (NR0B1) inhibitors on StAR promoter, primary screen, cell-based, luminescence, SF-1 (NR5A1), full-length DAX-1. HEK293T StAR-luciferase reporter, SF-1/DAX-1 repression relief. inhibition, % at 6.8 µM. actives 1.1% (n = 370,000). AID 652010, 2013;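 active = inhibition above the mean over all tested compounds plus 3 SD, cut at about 3.6% in these data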;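 note: higher inhibition means more luminescence from relief of DAX-1 repression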
# Wee1 degr conf = Wee1 degradation inhibitors, confirmation, cell-based, HeLa, Wee1K328M-luciferase, luminescence, triplicate; shares compounds with Wee1 stabilizer; AID 1410, 2008; HeLa Luc-Wee1K328M degradation; vehicle 0%, proteasome-blocked wells 100%; actives 4% (n = 1,100); activation, % at 5 µM; in the data active = activation above about 8.9%
# Hits are given with their value; n = inactive; x = no result shown. Only some compounds are listed: those with a hit (about 4.6% of all), similar ones and a draw of the others.
SMILES,DAX1 inh-1,ssDAF12 agonist,hgDAF12 agonist,Wee1 stabilizer,hcDAF-12 act,DAX1 inh-2,Wee1 degr conf
CCCCN(C)CCCNC(=O)CS(=O)Cc1nc(-c2ccc(OC)c(OC)c2)oc1C (configuration not stated),n,n,n,13,n,n,n
O=C1c2ccccc2NC(c2ccccc2)N1Cc1ccco1 (configuration not stated),n,n,n,15,n,n,n
COc1ccc(C2c3ccc(O)cc3Oc3ncn4nc(-c5ccccn5)nc4c32)cc1 (configuration not stated),n,n,n,11,n,n,n
COc1cccc(CN2CCC2(C)C(=O)NCc2cccc(C(F)(F)F)c2)c1OC (configuration not stated),x,n,n,x,n,n,x
Cc1cc(/C=C(\C#N)C(=O)NC2CCCCCC2)c(C)n1C,n,n,n,28,n,n,n
CCN(CC)c1nc(C=Cc2ccc(N(C)C)cc2)c2nccnc2n1,n,n,n,x,n,n,x
O=[N+]([O-])c1cccc(/C=C/c2ccc3cccc(O)c3n2)c1,n,n,n,x,n,n,x
c1ccc(-c2ccc(-c3nc(-c4ccccn4)no3)cc2)cc1,n,n,n,n,n,n,x
CC(C)N1CCC(N2CCN(Cc3ccc(Oc4ncccn4)cc3)CC2CCO)CC1 (configuration not stated),n,n,n,13,n,n,n
Cn1nccc1NS(=O)(=O)c1ccc(C(C)(C)C)cc1,n,n,n,n,n,n,x
O=C(Cn1cc(COc2ccc3ccccc3c2)nn1)NS(=O)(=O)c1cccc(OC(F)F)c1,x,n,n,x,n,n,x
O=C(O)CCn1cc(/C=C2\SC(=S)NC2=O)c(-c2ccccc2)n1,x,n,n,13,n,n,n
N/C(=N\OC(=O)c1ccc(=O)n(Cc2ccc(Cl)cc2)c1)c1ccccn1,n,n,n,11,n,n,n
CS(=O)(=O)Nc1ccc(C(=O)Nc2ccc(S(=O)(=O)N3CCCC3)cc2)cc1,n,n,n,13,n,n,n
CCC(C)N(C(=O)CN1C(=O)C2CCCCN2C(=O)c2ccccc21)C(C)CC (configuration not stated),x,n,n,x,n,n,x
CC(C)n1cc(C#N)c(N)n1,n,n,n,x,n,n,x
CCOC(=O)c1[nH]c(C)c(CN(C(C)=O)c2ccc(OCC)cc2)c1C,n,n,n,13,n,n,n
CC(C)CN1CCN(Cc2ccc(Oc3ncccn3)cc2)CC1CCO (configuration not stated),n,n,n,n,n,n,x
COc1cccc(NC(=O)Nc2ccc3c(c2)nnn3C)c1,n,n,n,16,n,n,n
CNc1ccc(-c2cccc(C(C)=O)c2)cn1,x,n,n,x,n,n,x
CCN(CC)S(=O)(=O)c1ccc(C(=O)NCCc2ccccn2)cc1,n,n,n,12,n,n,9.3
O=C(CSc1ccc2c(c1)OCCO2)Nc1ccccc1,n,n,n,x,n,n,x
OC[C@@H]1CCCN1Cc1nc(-c2cccs2)no1,n,n,n,11,n,n,n
CC1CC(=O)c2cnc(Nc3cccc(C(F)(F)F)c3)nc2C1 (configuration not stated),n,n,n,n,n,n,x
